Screening data as filed in PubChem.
USP17 block: human USP17-like deubiquitinase inhibition | purified USP17, Ub-rhodamine cleavage fluorescence, 3 h | inhibition, % at 50 µM | actives 6.5% (n = 47,000) | AID 1645855
Target sequence (A8MUK1 whole entry, looked up): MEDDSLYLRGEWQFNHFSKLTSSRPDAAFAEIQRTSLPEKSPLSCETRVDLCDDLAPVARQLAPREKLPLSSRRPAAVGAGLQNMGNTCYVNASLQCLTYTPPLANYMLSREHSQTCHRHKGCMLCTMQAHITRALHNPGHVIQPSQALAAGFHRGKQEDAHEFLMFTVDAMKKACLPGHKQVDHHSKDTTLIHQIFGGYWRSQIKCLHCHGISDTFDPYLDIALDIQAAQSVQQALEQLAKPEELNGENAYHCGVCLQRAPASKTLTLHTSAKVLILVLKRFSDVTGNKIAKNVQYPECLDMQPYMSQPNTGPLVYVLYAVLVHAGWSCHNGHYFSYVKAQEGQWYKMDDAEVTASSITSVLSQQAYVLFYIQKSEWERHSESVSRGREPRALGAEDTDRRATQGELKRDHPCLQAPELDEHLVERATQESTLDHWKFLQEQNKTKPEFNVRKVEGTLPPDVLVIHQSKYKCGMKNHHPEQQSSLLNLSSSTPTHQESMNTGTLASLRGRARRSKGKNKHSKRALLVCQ
USP28 inh: human USP28 deubiquitinase inhibition | purified USP28, Ub-rhodamine cleavage fluorescence, 30 min | actives 3% (n = 47,000) | AID 1645857 | Q96RU2 | inhibition, % at 25 µM
USP30 block: blocks human USP30 ubiquitin-rhodamine cleavage | purified USP30, Ub-rhodamine cleavage fluorescence | inhibition, % at 25 µM | actives 5.3% (n = 47,000) | AID 1645860
OTUD3 inh: human OTUD3 deubiquitinase inhibition. Q5T2D3. purified OTUD3, Ub-rhodamine fluorescence, 2 h. inhibition, % at 25 µM. actives 0.7% (n = 47,000). AID 1645858
Starred values were filed as active, the others as inactive; i = inactive; nt = no result given. The list is not random: actives were taken first. Their share in the collection is about 11%. No stated cut-off is given here; in the data, active means inhibition above about 30%; inactive means the rest.

SMILES	USP17 block	USP28 inh	USP30 block	OTUD3 inh
CCc1cc(C(F)(F)F)n2nc(C3CCN(C(=O)C4CCCO4)C3)cc2n1 (stereo not drawn)	-3	-4	-5	-1
Cc1cccc(N2CCN(C(=O)Cn3cc(-c4nnc(C(C)C)o4)ccc3=O)CC2)c1	6	-1	3	1
Cc1cc(-c2cnc(N3CCCC3)nc2C2CCN(c3nccc(C)n3)CC2)on1	8	1	-2	0
Cc1cccc(C)c1NC(=O)C1(N(Cc2ccco2)C(=O)c2ccccc2F)CCCCC1	14	11	36*	11
O=C(Cn1cc(C(=O)C2CC2)c2ccccc21)NCc1ccc2c(c1)OCO2	83*	51*	6	9
COc1ccccc1Cc1nc(-c2cn(Cc3ccccc3)nn2)no1	14	12	23	4
O=C(NCc1nc(-c2ccc3c(c2)[nH]c(=O)n3C2CCCC2)no1)c1ccccc1	58*	0	-55	-20
O=c1c2cc([N+](=O)[O-])ccc2nc(CN2CCN(c3ncccn3)CC2)n1-c1ccccc1F	-7	2	32*	8
O=[N+]([O-])c1ccc(/C=C/c2nc(-c3ccc(F)cc3)cs2)cc1	-132	-198	i	-118
COc1ccc(NC(=O)CSc2cc(N3CCCCC3)ncn2)cc1OC	1	13	12	8
O=C(NCc1cccc(Br)c1)c1cc2ccccn2n1	15	30*	25	14
CCc1cccc(NC(=O)c2nc3ccccc3n(C)c2=O)c1	58*	48*	86*	4
O=C(NCCN1CCCCCC1)c1ccc2ncnc(N3CCCC3)c2c1	-64	-78	-160	-54
COc1ccc(Cc2nc(-c3ccc(=O)[nH]c3)no2)cc1OC	-38	33*	-1	8
N#C/C(=C\c1cn(CCC(N)=O)c2ccccc12)c1nc2ccccc2[nH]1	40*	-23	-130	-21
CC(C)(C)c1ccccc1NC(=O)c1ccc2c(c1)SC1=NS(=O)(=O)CCN12	12	31*	-8	0
NC(=O)[C@@H]1CN(S(=O)(=O)c2ccccc2)[C@H]2c3ccccc3O[C@@H]12	-15	-2	3	0
COc1ccc(CCNC(=O)[C@@H]2Cc3c([nH]c4ccccc34)C3c4ccccc4C(=O)N32)cc1 (stereo partly drawn)	0	6	-10	7
CNC(=O)C1Cn2ccnc2C2(CCN(C(=O)NCCc3ccc(F)cc3)CC2)O1 (stereo not drawn)	0	-2	-2	0
Cn1c(=O)c2c(nc(CN3CCN(c4ccccc4)CC3)n2CCN2CCOCC2)n(C)c1=O	-5	-2	-3	-2
CN1CCc2nc(NC(=O)COc3ccc(C#N)cc3)sc2C1	83*	33*	59*	21
CCN1C(=O)Cc2cc(NS(=O)(=O)c3cc(C)ccc3OC)ccc21	47*	0	11	6
Cc1cc(NC(=O)c2ccc3c(=O)n4c(nc3c2)CCCCC4)no1	23	25	31*	5
Cc1sc(NC(=O)Cn2nnc3ccccc3c2=O)nc1-c1ccc2c(c1)CCN2C(=O)C(C)C	56*	nt	nt	2
O=C1COc2ccc(C(=O)COC(=O)C3(c4ccc(F)cc4)CCCC3)cc2N1	9	3	11	2
SMILES	USP17 block	USP28 inh	USP30 block	OTUD3 inh
Cc1nn(-c2cc(N3CCOCC3)ncn2)c(C)c1CCC(=O)Nc1ccc(C(C)C)cc1	65*	4	-7	7
COc1ccccc1CNC(=O)c1cccc(Nc2nc3ccccc3n3cnnc23)c1	2	0	-15	-14
Cc1ccccc1Cn1cc(S(=O)(=O)N2CCCC2)ccc1=O	-7	-14	-3	-3
CCc1cc(C(=O)NCc2ccc(OC)cc2)nc2ccnn12	-4	0	1	-4
Cc1cccc2sc(NC(=O)Cc3c[nH]c4ccccc34)nc12	-6	19	-22	1
COc1ccc(NC(=O)Cn2c(CSc3ccc(C)cc3)nc3ccccc32)cc1	54*	25	-112	-9
COc1ccccc1CNC(=O)CCC(=O)Nc1ccc2nc(N3CCC(C)CC3)cc(C)c2c1	32*	5	-12	-19
CCOc1ccc2[nH]c3c(=O)n(CCc4ccc(OC)cc4)cnc3c2c1	67*	15	13	1
CCCCc1nc2sc3c(NCCN4CCOCC4)ncnc3c2c2c1CCC2	-14	83*	-31	-9
CC1(C(=O)NCc2ccccc2)Cn2c(cc3ccccc32)C(=O)N1Cc1ccccc1 (stereo not drawn)	50*	23	0	15
Cc1ccc(NC(=O)c2cn(-c3ccc(S(=O)(=O)N4CCCC4)cn3)cn2)cc1	13	13	29	12
Cc1ccc(-c2nc(N3CCOCC3)c(-c3ccc([N+](=O)[O-])cc3)[nH]2)cc1	1	2	2	-1
Nc1cc(C2CCN(S(=O)(=O)c3ccc4c(c3)CCCC4)CC2)no1	16	10	48*	10
CCCCCCCCCCCCCCCCCC(=O)N[C@@H]1C[C@@H](O)[C@@H](O)NC(=O)[C@@H]2[C@@H](O)[C@@H](C)CN2C(=O)[C@H]([C@@H](C)O)NC(=O)[C@H]([C@H](O)[C@@H](O)c2ccc(O)cc2)NC(=O)[C@@H]2C[C@@H](O)CN2C(=O)[C@H]([C@@H](C)O)NC1=O	20	38*	49*	16
Cc1nc(-c2cccc(S(=O)(=O)N3CCC(C(=O)NCC4CCCO4)CC3)c2)no1 (stereo not drawn)	7	-3	3	-2
Cc1ccc(NC(=O)C2CN(S(C)(=O)=O)c3ccccc3O2)cc1 (stereo not drawn)	0	0	0	-5
COc1ccccc1C(=O)NCc1nc2ccccc2n1Cc1cc(C)ccc1C	67*	-7	71*	-3
Cc1cc(N2CCC(C)CC2)nc2ccc(NC(=O)C3CC3)cc12	-14	21	-5	-2
O=C1CC(C(=O)Nc2cccc(F)c2)n2nc(SCc3ccccc3)nc2N1 (stereo not drawn)	1	16	43*	-4
O=C(NC(C(=O)OCc1ccccc1)c1ccccc1)c1ccccc1 (stereo not drawn)	26	9	32*	10
O=C(NCc1ccc2c(c1)OCO2)[C@@H]1Cc2c([nH]c3ccccc23)C2c3ccccc3C(=O)N21 (stereo partly drawn)	1	-13	-73	-7
COCCNC(=O)Cn1c(=O)n(Cc2ccccc2)c(=O)c2c3c(sc21)CCC3	29	17	59*	20
CCNC(=O)c1cccc(NC(=O)c2cc(Cl)c3c(c2)OCO3)c1	0	31*	-7	0
Cc1ccccc1NC(=O)N1CCC2(CC1)Nc1cc(F)ccc1-n1cccc12	-3	-3	-39	-11
COc1ccc(S(=O)(=O)NCc2ccc3c(c2)cc(C)n3C)cc1	-44	-87	-373	-80
COc1cccc(N2CCCn3c2nc2c3c(=O)n(CCc3ccccc3)c(=O)n2C)c1	-9	-9	-14	-9
CC(OC(=O)c1ccc2c(=O)n3c(nc2c1)CCCCC3)C(=O)NC1CCCC1 (stereo not drawn)	31*	23	47*	22
O=C(O)c1ccc(-c2cnn(-c3ccccc3)c2)nc1	-26	-8	-73	-6
CCN(C(=O)Cn1cnc2c1c(=O)n(C)c(=O)n2C)c1ccc(F)cc1	-16	0	28	11
Cc1ccc(NC(=O)c2sc(=S)n(CCc3ccccc3)c2N)cc1	76*	21	44*	17
